Unmarked numbers belong to inactive results.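 How the source made its calls: active means compounds whose GFP signal falls below 65% of the DMSO control level; inconclusive means fewer than 70 yeast cells counted in the well; inactive means the rest.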

The nature of the experiment: TOR branch reporter RPL19A-GFP response – cell-based, S. cerevisiae, third cherry pick, flow cytometry, confirmation (AID 504336).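 Further: median GFP fluorescence of all gated yeast cells by flow cytometry; ratio of well median fluorescence to plate mean of DMSO wells with DMSO = 100%.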 The settings on record: S. cerevisiae RPL19A-GFP strain, 3 h, at 10 µM, stronger effect = lower value.
Take `Cc1cccc(Nc2cc(=O)[nH]c(=O)[nH]2)c1C`: the GFP response relative to DMSO is 98.5%. To `CSc1nc(S(C)(=O)=O)nc2[nH]c(=O)[nH]c12` belongs 100%; to `CC(=O)Nc1ccc(-c2nc3ccccc3o2)cc1`, 99.6%; to `NC(=O)COc1cccc2cccnc12`, 102%. For `COc1ccc(N/C(C)=C/C(=O)c2ccccc2)cc1`, the GFP response relative to DMSO was 102%. Take `C/C(=C\C(=O)c1ccccc1)Nc1ccc(O)cc1`: the GFP response relative to DMSO was 100%. On to `COc1cccc(OCc2cc(C(=O)N3CCN(C)C(c4ccccc4)C3)no2)c1` (centres undefined), for which the GFP response relative to DMSO is 96.5%. Take `O=C(N/N=C/c1ccccc1O)c1cccc2ccccc12`: the GFP response relative to DMSO is 97%. Take `O=C(/C=C/Nc1cccc(O)c1)c1ccccc1`: the GFP response relative to DMSO is 98.8%.

On to `Cc1nc2c(O)cccc2cc1CO`, for which the GFP response relative to DMSO is 102%. On to `O=C(O)CCS(=O)(=O)c1nc(-c2cccs2)cc(C(F)(F)F)n1`, for which the GFP response relative to DMSO was 97%. `COc1ccccc1Nc1nc(NCCC(C)C)nc(N)c1[N+](=O)[O-]`: the GFP response relative to DMSO was 97.8%. Turning to `COc1ccc(OC)c2c(C)cc(C)nc12`, the GFP response relative to DMSO is 98.5%.

Regarding `CCN(CC)C(=O)Oc1cc(=O)n(C)c2ccccc12`, the GFP response relative to DMSO was 99.8%.

For the compound `Cc1ccc(Nc2nc(N)[nH]c(=O)c2N=O)cc1`, the GFP response relative to DMSO was 102%. Under `O=C(Nc1ccccc1)ON=C1c2ccccc2-c2ccccc21` stands 92.3%; under `COc1ccc(Nc2nc(NN)nc(C)c2[N+](=O)[O-])cc1`, 99.3%. `CC1=CN2C(=N)/C(=C/c3ccco3)C(=O)N=C2S1`: the GFP response relative to DMSO is 106%. Consider `Cn1c(=O)c2c(n3cnnc13)-c1ccccc1CC21CCCC1`, for which the GFP response relative to DMSO was 102%. As to `Nc1ccc(O)c2c1C(=O)c1ccccc1C2=O`, the GFP response relative to DMSO is 98.5%. As for `CCc1sc(C(=O)Nc2nc(-c3ccccn3)cs2)cc1C`, the GFP response relative to DMSO is 101%. Consider `Nc1ncnc(Nc2cc(Cl)cc(Cl)c2)c1[N+](=O)[O-]`, for which the GFP response relative to DMSO was 102%. Under `COCCCNc1nc(N)c([N+](=O)[O-])c(Nc2cc(OC)ccc2OC)n1` stands 101%. With `OCCN1CCN(c2ncnc3ccc(Br)cc23)CC1`, the GFP response relative to DMSO was 102%.

As for `Cc1cn2c(N)c(C=C3C=C(Cl)C(=O)C(Cl)=C3)c(=O)nc2s1`, the GFP response relative to DMSO is 104%.

`Cc1ccc(Nc2cc(=O)[nH]c(=O)[nH]2)cc1Cl`: the GFP response relative to DMSO was 100%. In the case of `Oc1c(I)cc(Cl)c2cccnc12`, the GFP response relative to DMSO was 86%.

As to `Cc1cccc(Nc2cc(=O)[nH]c(=O)[nH]2)c1`, the GFP response relative to DMSO was 100%. To `COC(=O)COc1c(Cl)cc(Cl)c2ccc(C)nc12` belongs 105%; to `CC(=O)NCCOc1cccc2cccnc12`, 102%; to `COc1cc(=O)n(C)c2c(O)cccc12`, 101%. As to `Nc1c(C(=O)O)ccc2c1C(=O)c1ccccc1C2=O`, the GFP response relative to DMSO is 101%. Take `CCCCC(=O)NCCc1cc2c(OC)ccc(OC)c2[nH]c1=O`: the GFP response relative to DMSO was 97.5%. Take `COc1ccccc1-c1cc(C(F)(F)F)nc(S(C)(=O)=O)n1`: the GFP response relative to DMSO is 96.2%. In the case of `COc1ccccc1-c1cc(C(F)(F)F)nc(S(=O)(=O)CCCC(=O)O)n1`, the GFP response relative to DMSO was 102%. As to `COc1ccc(OC)c(N/C(C)=C/C(=O)c2ccccc2)c1`, the GFP response relative to DMSO was 103%. For the compound `CNc1nc(N)c([N+](=O)[O-])c(Nc2cccc(Cl)c2)n1`, the GFP response relative to DMSO is 94.1%. Under `OCc1ccnc2c(O)cccc12` stands 99.1%; under `COc1cccc(N/C=C/C(=O)c2ccc(Cl)cc2)c1`, 101%.
